# Data: article PMC7862700, “An all-to-all approach to the identification of sequence-specific readers for epigenetic DNA modifications on cytosine”
# How the values were obtained:
# Assay in all cases: DAPPL (digital affinity profiling via proximity ligation, sequencing); 10 mM Tris-HCl pH 7.5, 50 mM NaCl, 1 mM DTT, 4% glycerol, room temperature, 30 min; GST-TFs on glutathione beads, 16-mer random dsDNA library, 0.1% formaldehyde crosslink after washing; high values mean tight binding
# FEV = molecular target: T1, FEV (Homo sapiens, UniProt Q99581 1-238); settings: protein: recombinant; tags: N-terminal GST; dsDNA, one strand shown
# T1 sequence: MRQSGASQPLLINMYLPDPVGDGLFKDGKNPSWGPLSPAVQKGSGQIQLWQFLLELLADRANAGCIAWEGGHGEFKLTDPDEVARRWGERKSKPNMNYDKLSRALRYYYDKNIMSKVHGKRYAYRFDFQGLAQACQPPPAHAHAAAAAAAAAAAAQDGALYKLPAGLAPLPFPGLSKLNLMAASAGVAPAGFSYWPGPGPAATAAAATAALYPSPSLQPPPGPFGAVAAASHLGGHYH
# How it was run: (§1)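 In yeast, human transcription factors were expressed with a GST fusion, then pulled down on glutathione beads and given DNA barcodes. Pooled with a tag-only sample, they were exposed to 200 nmole of a 16-mer random double-stranded DNA library (Tris/NaCl/DTT/glycerol buffer, room temperature, 30 min), washed, crosslinked with 0.1% formaldehyde, proximity-ligated using BsaI/T4 ligase for 1 h at 37 °C, PCR-amplified and read on an Illumina NextSeq500. Each hexamer's frequency of reads for a factor, divided by the matching frequency for the tag-only sample, gives the binding signal.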
# ETV5 = ETV5 (Homo sapiens, UniProt P41161 1-510); settings: protein: recombinant; tags: N-terminal GST; dsDNA, one strand shown
# How it was run: as §1
# HSF1 = HSF1 (Homo sapiens, UniProt Q00613 1-529); settings: protein: recombinant; tags: N-terminal GST; chain copies: 3; dsDNA, one strand shown
# How it was run: as §1
# SPIC = molecular target: T2, SPIC (Homo sapiens, UniProt Q8N5J4 1-248); settings: protein: recombinant; tags: N-terminal GST; dsDNA, one strand shown
# T2 sequence: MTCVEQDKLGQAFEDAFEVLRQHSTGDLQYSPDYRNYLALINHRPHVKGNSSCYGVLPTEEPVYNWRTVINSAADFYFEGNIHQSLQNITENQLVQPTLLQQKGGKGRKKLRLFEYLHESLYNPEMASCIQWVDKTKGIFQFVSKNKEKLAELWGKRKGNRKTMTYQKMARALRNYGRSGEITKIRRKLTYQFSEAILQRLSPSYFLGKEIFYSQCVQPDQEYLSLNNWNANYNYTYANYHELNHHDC
# How it was run: as §1
# ELF4 = ELF4 (Homo sapiens, UniProt Q99607 1-663); settings: protein: recombinant; tags: N-terminal GST; dsDNA, one strand shown
# How it was run: as §1
# ELK4 = molecular target: T3, ELK4 (Homo sapiens, UniProt P28324-2 1-405); settings: protein: recombinant; tags: N-terminal GST; dsDNA, one strand shown
# T3 sequence: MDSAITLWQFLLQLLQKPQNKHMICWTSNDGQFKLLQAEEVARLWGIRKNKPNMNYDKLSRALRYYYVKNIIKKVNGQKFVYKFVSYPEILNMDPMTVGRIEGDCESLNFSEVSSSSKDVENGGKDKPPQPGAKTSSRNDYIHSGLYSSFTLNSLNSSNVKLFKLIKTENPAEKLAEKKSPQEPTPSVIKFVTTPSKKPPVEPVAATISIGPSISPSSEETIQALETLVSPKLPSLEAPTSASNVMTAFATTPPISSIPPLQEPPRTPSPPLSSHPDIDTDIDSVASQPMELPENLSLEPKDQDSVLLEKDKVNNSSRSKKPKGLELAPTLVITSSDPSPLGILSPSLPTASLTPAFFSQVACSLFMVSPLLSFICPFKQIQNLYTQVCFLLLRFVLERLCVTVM
# How it was run: as §1
# ETV2 = molecular target: T4, ETV2 (Homo sapiens, UniProt O00321 1-342); settings: protein: recombinant; tags: N-terminal GST; dsDNA, one strand shown
# T4 sequence: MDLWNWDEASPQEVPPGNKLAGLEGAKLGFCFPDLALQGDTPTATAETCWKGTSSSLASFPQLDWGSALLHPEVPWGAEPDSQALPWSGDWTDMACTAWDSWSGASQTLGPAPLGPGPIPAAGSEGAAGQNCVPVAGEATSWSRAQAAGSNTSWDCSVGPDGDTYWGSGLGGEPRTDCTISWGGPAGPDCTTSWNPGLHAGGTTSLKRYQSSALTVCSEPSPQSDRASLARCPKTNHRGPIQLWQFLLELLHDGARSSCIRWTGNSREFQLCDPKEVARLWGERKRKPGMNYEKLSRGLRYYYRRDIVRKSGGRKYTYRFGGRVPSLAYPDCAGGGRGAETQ
# How it was run: as §1
# ELF3 = molecular target: T5, ELF3 (Homo sapiens, UniProt P78545 1-371); settings: protein: recombinant; tags: N-terminal GST; dsDNA, one strand shown
# T5 sequence: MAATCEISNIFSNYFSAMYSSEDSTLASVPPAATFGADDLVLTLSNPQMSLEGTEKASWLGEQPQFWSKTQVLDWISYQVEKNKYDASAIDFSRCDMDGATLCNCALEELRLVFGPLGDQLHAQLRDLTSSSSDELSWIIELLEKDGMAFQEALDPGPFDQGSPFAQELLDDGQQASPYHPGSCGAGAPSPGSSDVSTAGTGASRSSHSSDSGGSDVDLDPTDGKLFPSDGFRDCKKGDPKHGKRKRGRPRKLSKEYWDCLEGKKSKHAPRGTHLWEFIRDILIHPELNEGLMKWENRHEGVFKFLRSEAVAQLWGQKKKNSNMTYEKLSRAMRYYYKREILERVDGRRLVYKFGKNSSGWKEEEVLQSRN
# How it was run: as §1
# CRX = CRX (Homo sapiens, UniProt O43186 1-299); settings: protein: recombinant; tags: N-terminal GST; dsDNA, one strand shown
# How it was run: as §1
# ETV1 = ETV1 (Homo sapiens, UniProt P50549 1-477); settings: protein: recombinant; tags: N-terminal GST; dsDNA, one strand shown
# How it was run: as §1
# ERF = molecular target: T6, ERF (Homo sapiens, UniProt P50548 1-548); settings: protein: recombinant; tags: N-terminal GST; dsDNA, one strand shown
# T6 sequence: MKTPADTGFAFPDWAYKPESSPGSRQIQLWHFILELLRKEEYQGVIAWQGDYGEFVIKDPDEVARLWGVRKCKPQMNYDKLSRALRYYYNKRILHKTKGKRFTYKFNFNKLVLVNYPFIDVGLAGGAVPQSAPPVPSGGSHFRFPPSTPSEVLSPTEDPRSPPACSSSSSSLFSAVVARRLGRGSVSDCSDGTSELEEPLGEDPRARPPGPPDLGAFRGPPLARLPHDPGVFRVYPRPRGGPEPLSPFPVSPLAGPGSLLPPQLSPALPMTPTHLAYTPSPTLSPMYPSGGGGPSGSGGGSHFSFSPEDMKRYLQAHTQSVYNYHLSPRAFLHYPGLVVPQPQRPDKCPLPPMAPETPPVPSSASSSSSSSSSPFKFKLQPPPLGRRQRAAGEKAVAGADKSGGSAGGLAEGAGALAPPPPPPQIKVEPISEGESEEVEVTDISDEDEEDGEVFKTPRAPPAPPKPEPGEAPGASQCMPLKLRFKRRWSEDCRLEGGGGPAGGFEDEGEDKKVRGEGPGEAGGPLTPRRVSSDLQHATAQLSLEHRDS
# How it was run: as §1
# ETV3L = molecular target: T7, ETV3L (Homo sapiens, UniProt Q6ZN32 1-361); settings: protein: recombinant; tags: N-terminal GST; dsDNA, one strand shown
# T7 sequence: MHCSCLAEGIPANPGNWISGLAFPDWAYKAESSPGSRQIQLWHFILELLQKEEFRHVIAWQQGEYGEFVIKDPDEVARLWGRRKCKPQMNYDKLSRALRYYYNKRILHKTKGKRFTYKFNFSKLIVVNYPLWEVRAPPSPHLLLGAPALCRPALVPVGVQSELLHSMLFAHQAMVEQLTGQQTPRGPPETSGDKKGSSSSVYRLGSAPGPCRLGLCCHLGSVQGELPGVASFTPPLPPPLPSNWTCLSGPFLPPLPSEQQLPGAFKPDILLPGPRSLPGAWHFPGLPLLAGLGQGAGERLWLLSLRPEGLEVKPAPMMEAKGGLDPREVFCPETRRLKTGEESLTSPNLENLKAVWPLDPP
# How it was run: as §1
# ETS2 = molecular target: T8, ETS2 (Homo sapiens, UniProt P15036 1-469); settings: protein: recombinant; tags: N-terminal GST; dsDNA, one strand shown
# T8 sequence: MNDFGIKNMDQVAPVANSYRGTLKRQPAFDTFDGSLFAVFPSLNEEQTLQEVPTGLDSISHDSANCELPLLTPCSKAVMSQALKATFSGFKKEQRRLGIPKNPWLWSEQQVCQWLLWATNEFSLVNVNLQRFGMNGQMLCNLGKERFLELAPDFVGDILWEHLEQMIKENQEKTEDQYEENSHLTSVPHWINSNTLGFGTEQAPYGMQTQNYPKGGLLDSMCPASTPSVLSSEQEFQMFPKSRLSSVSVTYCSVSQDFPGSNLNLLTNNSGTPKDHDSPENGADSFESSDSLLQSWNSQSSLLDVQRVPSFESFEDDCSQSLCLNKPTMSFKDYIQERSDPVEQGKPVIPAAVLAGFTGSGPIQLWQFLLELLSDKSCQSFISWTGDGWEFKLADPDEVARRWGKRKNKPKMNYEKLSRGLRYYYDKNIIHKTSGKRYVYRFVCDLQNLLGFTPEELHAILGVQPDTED
# How it was run: as §1
# SPDEF = molecular target: T9, SPDEF (Homo sapiens, UniProt O95238 1-335); settings: protein: recombinant; tags: N-terminal GST; dsDNA, one strand shown
# T9 sequence: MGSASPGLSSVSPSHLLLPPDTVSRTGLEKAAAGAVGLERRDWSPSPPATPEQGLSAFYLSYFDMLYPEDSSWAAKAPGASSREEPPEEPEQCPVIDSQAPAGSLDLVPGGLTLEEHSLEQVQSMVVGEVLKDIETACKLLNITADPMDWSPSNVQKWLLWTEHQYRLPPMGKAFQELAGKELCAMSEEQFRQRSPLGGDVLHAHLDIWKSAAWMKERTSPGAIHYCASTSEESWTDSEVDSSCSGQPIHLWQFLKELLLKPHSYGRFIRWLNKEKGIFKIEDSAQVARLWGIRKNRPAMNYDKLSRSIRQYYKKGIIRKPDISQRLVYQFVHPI
# How it was run: as §1
# ETV7 = molecular target: T10, ETV7 (Homo sapiens, UniProt Q9Y603 1-341); settings: protein: recombinant; tags: N-terminal GST; dsDNA, one strand shown
# T10 sequence: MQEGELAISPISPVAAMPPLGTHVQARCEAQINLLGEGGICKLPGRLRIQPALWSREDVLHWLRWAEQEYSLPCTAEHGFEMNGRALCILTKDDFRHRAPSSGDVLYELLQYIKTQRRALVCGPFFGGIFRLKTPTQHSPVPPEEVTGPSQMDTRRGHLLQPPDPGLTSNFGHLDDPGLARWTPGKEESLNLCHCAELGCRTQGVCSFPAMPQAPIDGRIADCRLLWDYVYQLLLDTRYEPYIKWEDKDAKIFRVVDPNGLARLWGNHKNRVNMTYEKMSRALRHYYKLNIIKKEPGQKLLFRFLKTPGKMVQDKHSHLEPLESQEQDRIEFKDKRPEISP
# How it was run: as §1
# ELF5 = molecular target: T11, ELF5 (Homo sapiens, UniProt Q9UKW6-2 1-255); settings: protein: recombinant; tags: N-terminal GST; dsDNA, one strand shown
# T11 sequence: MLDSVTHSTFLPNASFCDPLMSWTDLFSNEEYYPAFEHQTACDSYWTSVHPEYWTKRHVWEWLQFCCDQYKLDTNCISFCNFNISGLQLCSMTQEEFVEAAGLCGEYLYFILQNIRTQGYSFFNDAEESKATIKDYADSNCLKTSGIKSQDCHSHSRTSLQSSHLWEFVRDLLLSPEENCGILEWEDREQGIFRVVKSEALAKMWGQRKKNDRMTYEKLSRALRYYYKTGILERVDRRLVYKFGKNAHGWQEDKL
# How it was run: as §1
# ETV3 = molecular target: T12, ETV3 (Homo sapiens, UniProt P41162-2 1-143); settings: protein: recombinant; tags: N-terminal GST; dsDNA, one strand shown
# T12 sequence: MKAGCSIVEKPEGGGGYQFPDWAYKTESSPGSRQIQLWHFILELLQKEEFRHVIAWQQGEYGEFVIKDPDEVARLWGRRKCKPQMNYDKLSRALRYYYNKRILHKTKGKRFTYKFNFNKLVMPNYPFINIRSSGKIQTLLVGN
# How it was run: as §1
# ETV6 = ETV6 (Homo sapiens, UniProt P41212 1-452); settings: protein: recombinant; tags: N-terminal GST; dsDNA, one strand shown
# How it was run: as §1
# ETV5, sequence (P41161 whole entry): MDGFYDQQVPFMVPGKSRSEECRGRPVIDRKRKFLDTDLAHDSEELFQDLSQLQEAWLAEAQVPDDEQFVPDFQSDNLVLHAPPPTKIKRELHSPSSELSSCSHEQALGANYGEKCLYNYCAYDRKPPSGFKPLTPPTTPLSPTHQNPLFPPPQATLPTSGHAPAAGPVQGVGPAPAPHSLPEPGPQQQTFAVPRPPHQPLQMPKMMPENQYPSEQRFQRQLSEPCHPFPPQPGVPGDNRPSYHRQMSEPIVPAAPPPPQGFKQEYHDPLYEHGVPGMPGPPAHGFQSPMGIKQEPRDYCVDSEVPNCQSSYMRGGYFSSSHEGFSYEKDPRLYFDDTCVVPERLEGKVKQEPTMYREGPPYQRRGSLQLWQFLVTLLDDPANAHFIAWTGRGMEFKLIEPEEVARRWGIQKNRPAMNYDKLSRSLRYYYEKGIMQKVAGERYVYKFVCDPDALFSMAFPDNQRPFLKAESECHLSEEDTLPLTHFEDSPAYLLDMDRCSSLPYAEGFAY
# ETV1, sequence (P50549 whole entry): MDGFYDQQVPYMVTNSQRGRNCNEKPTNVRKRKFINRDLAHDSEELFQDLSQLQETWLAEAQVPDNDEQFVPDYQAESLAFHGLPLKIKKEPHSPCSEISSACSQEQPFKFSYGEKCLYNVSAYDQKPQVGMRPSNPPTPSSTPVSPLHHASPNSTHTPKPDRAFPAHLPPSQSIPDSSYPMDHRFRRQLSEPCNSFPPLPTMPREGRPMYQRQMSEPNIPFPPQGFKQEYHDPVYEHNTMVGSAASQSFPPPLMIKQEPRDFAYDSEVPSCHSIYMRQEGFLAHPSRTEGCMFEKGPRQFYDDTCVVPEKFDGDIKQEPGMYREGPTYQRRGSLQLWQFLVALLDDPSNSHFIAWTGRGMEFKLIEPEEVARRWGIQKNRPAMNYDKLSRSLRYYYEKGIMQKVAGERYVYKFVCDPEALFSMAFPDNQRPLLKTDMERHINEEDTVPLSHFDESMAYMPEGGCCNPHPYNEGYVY
# ETV6, sequence (P41212 whole entry): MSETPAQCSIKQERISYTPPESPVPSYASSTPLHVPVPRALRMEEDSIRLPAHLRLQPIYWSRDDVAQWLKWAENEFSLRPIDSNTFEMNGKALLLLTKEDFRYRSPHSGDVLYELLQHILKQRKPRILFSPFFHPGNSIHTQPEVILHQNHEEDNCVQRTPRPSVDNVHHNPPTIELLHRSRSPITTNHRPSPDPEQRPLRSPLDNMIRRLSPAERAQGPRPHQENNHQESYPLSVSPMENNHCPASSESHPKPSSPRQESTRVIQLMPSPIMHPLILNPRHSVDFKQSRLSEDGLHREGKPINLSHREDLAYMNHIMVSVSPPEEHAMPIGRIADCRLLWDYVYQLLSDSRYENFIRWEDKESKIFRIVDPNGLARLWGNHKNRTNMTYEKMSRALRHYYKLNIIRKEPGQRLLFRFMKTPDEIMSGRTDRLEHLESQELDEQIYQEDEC
# CRX, sequence (O43186 whole entry): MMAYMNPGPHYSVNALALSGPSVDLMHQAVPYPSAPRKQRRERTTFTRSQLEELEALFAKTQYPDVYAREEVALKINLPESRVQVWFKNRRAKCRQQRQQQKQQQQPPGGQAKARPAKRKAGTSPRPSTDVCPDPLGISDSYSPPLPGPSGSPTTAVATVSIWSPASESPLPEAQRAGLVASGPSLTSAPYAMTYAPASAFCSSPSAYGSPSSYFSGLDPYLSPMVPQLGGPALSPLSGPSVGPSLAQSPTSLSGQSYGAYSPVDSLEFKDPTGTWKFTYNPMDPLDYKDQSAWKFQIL
# ELF4, sequence (Q99607 whole entry): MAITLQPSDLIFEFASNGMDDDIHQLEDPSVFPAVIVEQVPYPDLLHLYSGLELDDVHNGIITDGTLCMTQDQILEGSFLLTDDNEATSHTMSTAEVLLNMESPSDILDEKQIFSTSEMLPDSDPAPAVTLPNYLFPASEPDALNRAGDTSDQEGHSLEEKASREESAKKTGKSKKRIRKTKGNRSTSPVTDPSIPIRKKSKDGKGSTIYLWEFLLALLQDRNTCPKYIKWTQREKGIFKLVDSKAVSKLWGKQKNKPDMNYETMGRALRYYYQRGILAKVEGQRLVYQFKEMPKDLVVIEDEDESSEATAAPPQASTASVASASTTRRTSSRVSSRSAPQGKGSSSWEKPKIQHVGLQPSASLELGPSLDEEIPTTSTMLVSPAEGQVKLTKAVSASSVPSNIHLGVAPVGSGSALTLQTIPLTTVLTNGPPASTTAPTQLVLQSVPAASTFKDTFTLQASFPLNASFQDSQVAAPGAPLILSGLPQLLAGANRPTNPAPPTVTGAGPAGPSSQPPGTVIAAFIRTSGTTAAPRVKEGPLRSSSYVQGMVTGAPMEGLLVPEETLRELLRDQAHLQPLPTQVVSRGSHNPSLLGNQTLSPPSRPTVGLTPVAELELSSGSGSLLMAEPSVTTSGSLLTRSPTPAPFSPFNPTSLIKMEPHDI
# HSF1, sequence (Q00613 whole entry): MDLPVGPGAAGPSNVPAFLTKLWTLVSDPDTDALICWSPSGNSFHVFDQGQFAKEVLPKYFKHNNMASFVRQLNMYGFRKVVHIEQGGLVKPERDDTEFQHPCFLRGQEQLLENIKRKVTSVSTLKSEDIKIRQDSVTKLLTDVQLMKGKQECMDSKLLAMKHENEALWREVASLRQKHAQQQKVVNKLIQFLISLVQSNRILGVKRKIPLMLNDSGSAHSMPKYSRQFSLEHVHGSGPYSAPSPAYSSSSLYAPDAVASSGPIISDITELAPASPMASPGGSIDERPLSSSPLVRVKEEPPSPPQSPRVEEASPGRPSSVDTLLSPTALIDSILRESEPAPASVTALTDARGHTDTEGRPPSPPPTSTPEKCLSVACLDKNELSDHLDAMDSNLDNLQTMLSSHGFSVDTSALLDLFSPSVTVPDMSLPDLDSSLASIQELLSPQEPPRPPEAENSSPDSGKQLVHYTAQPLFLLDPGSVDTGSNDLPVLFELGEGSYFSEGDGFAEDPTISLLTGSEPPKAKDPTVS
sequence,measurement,setting,value
TTAAGT,binding signal,FEV,"1.11 fold enrichment (6-mer frequency, TF over GST control)"
same,binding signal,ETV5,"1.15 fold enrichment (6-mer frequency, TF over GST control)"
same,binding signal,HSF1,"2 fold enrichment (6-mer frequency, TF over GST control)"
same,binding signal,SPIC,"1.25 fold enrichment (6-mer frequency, TF over GST control)"
same,binding signal,ELF4,"1.16 fold enrichment (6-mer frequency, TF over GST control)"
same,binding signal,ELK4,"1.03 fold enrichment (6-mer frequency, TF over GST control)"
same,binding signal,ETV2,"1.14 fold enrichment (6-mer frequency, TF over GST control)"
same,binding signal,ELF3,"1.26 fold enrichment (6-mer frequency, TF over GST control)"
same,binding signal,CRX,"3.27 fold enrichment (6-mer frequency, TF over GST control)"
same,binding signal,ETV1,"1.16 fold enrichment (6-mer frequency, TF over GST control)"
same,binding signal,ERF,"1.12 fold enrichment (6-mer frequency, TF over GST control)"
same,binding signal,ETV3L,"1.15 fold enrichment (6-mer frequency, TF over GST control)"
same,binding signal,ETS2,"1.16 fold enrichment (6-mer frequency, TF over GST control)"
same,binding signal,SPDEF,"1.31 fold enrichment (6-mer frequency, TF over GST control)"
same,binding signal,ETV7,"1.19 fold enrichment (6-mer frequency, TF over GST control)"
same,binding signal,ELF5,"1.12 fold enrichment (6-mer frequency, TF over GST control)"
same,binding signal,ETV3,"1.12 fold enrichment (6-mer frequency, TF over GST control)"
same,binding signal,ETV6,"1.19 fold enrichment (6-mer frequency, TF over GST control)"
